This is part of a sample that, as a whole, favours compounds with a hit. Of some 83,000 tested, about 20% had one in any assay.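 Treatment: one concentration, 48 hours, 96-well format. Scoring: percent growth, with anything below 10 considered active.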 A number with no mark means an inactive call. Active and inactive are the calls of the source.
Assays:
Assay in all cases: NCI-60 one-dose screen, 48 h (100 = growth as untreated, 0 = no growth, -100 = all killed)
HT29 colon = settings: 10 µM unless noted
SNB-75 CNS = settings: 10 µM
U251 CNS = settings: 10 µM unless noted
PC-3 prostate = settings: 10 µM unless noted
SK-MEL-5 melanoma = settings: 10 µM unless noted
UACC-62 melanoma = settings: 10 µM unless noted
LOX IMVI melanoma = settings: 10 µM unless noted
SK-MEL-28 melanoma = settings: 10 µM unless noted
SK-MEL-2 melanoma = settings: 10 µM unless noted
SN12C renal = settings: 10 µM unless noted
UO-31 renal = settings: 10 µM unless noted
TK-10 renal = settings: 10 µM unless noted
A498 renal = settings: 10 µM unless noted
CCRF-CEM leukemia = settings: 10 µM unless noted
MOLT-4 leukemia = settings: 10 µM unless noted
SNB-19 CNS = settings: 10 µM unless noted
EKVX NSCLC = settings: 10 µM unless noted
ACHN renal = settings: 10 µM unless noted
CAKI-1 renal = settings: 10 µM unless noted

Structure (SMILES)	growth (HT29 colon)	growth (SNB-75 CNS)	growth (U251 CNS)	growth (PC-3 prostate)	growth (SK-MEL-5 melanoma)	growth (UACC-62 melanoma)	growth (LOX IMVI melanoma)	growth (SK-MEL-28 melanoma)	growth (SK-MEL-2 melanoma)	growth (SN12C renal)	growth (UO-31 renal)	growth (TK-10 renal)	growth (A498 renal)	growth (CCRF-CEM leukemia)	growth (MOLT-4 leukemia)	growth (SNB-19 CNS)	growth (EKVX NSCLC)	growth (ACHN renal)	growth (CAKI-1 renal)
Fc1ccccc1-c1nc(-c2nc3cc(Cl)c(Cl)cc3[nH]2)c2ccccn12	70.8%	38.1%	95%	62.2%	79.4%	83.1%	79.9%	83.9%	81.5%	70.7%	62.6%	76.5%	104%	81.9%	67.1%				
CC(C)NCCCNC1=C(Cl)C(=O)c2ccccc2C1=O	83.1%	79.4%	52.9%	57.5%	44.3%	92.7%	25.9%	112%	125%	91.7%	81.9%	114%	88.1%	76.6%	-45.8% (active)	106%	80.4%	81.1%	66.7%
O=S1(=O)CCC(N(/N=C/c2ccco2)c2ccccc2)C1 (centres undefined)	96.3%	132%	99%	93.1%	103%	100%	94.1%			109%	86%	101%	113%	94%	97.1%			106%	107%
CCCCC(CC)OC(=O)C(Br)CC (centres undefined)		90.1%	97.2%	102%	102%	106%	94.1%	103%	100%	115%	93.6%	103%	97.4%	109%	95.4%	110%	105%	109%	
CC(C)CC1NC(C)(C)CO1 (centres undefined)	97.5%		109%	94.4%	104%	106%	97.2%	111%	113%	112%	90.2%	96.4%		102%			123%	113%	92.5%
COc1cccc(/C=C2\Oc3cc(OCCCN4CCCC4)ccc3C2=O)c1OC	48.6%		93.2%	91.9%		98.9%	89.2%	105%	105%	95.2%	79.3%	104%		85.1%	91.5%	102%	93%	102%	93.1%
O=C1NN(C(=O)c2ccc(Cl)cc2)C(c2ccccc2)=N/C1=C\c1cn(-c2ccccc2)nc1-c1ccccc1	87.8%		92.4%	94.8%	79.9%	91%	97.6%	94.8%		93.2%		102%	69%		98.6%	90.7%	81.4%	98.5%	
COc1ccc(C(=O)N2NC(=O)/C(=C/c3ccc(F)cc3)N=C2c2ccccc2)cc1	94.6%		56.4%	89.1%	96.1%	77.4%	91.7%	102%		84.7%	91.7%	96.4%	69.2%		42.4%	83.7%	88.4%	94.2%	86.1%
CCN(CC)CCOc1ccc(/C(=C(/C)c2ccccc2)c2ccc(OC(C)=O)cc2)cc1	67.2%		103%	96.9%	100%	103%	102%	105%	121%	93.6%	80.4%	111%	73.6%	94.3%	106%	107%	95.6%	111%	90.8%
COc1cc(-c2nn(-c3cccc(NC(=O)c4cccc(C(F)(F)F)c4)c3)cc2-c2ccncc2)ccc1Cl	-12.1% (active)		13.1%	4.39% (active)	-33% (active)	27.2%	11.4%	32.5%	-38.6% (active)	34.4%	25.1%	8.08% (active)	-19% (active)	3.1% (active)	8.63% (active)	47.3%		31.6%	44.7%
Clc1cc2c(nn1)Nc1ccccc1S2	102%		97.3%	92.4%	95%	95.2%	98.6%	109%	-4.79% (active)	97.1%	106%	129%	89.1%	93.7%	96.3%	88.5%	52.3%	99.1%	
COc1cc(/C=C/c2cc(/C=C/c3ccc(O)c(OC)c3)n(C(N)=O)n2)ccc1O		-40.9% (active)	-10.9% (active)	-23.5% (active)	-33% (active)	-47.2% (active)	1.48% (active)	-24.6% (active)	-52.7% (active)	-5.22% (active)	-22.1% (active)		-24.4% (active)	-22.9% (active)	-33% (active)	4.95% (active)		-11.2% (active)	14.1%
O=S(=O)(NCCNc1nccc(-c2c(-c3ccc(F)cc3)nc3sccn23)n1)c1ccc(F)cc1	52.1%		79.8%	75.3%	70.8%	71.6%	58.3%	87.6%	76.3%	73%	42.7%	114%	96.8%	64.3%	73.9%	88.5%		52.5%	62.7%
COc1ccc(-c2nc(/C=N/Nc3cc(C)nc4ccc(Br)cc34)c(C)o2)cc1	-76.2% (active)		-85.8% (active)	-78.1% (active)	47.4%	-77.5% (active)	-86.7% (active)	-74.6% (active)	104%	-89.2% (active)	-99.1% (active)	-51.8% (active)	58.5%	-50.4% (active)	-53.3% (active)	-84.4% (active)	-8.99% (active)	-100% (active)	-91.2% (active)
Cc1ccc(-c2cc3nc(C(Cl)Cl)nc(-c4ccccc4C)n3n2)cc1	8.13% (active)		46.3%	43.1%	82.6%	59.7%		89.1%	94.5%	86.7%	75.3%	54.8%	74.4%	96.1%	62.9%	70.2%	71.1%	49.1%	48.1%
COc1ccc(C2C=C(c3ccc(Cl)cc3)N=C3SC=C(C)N32)c(Br)c1 (centres undefined)	4.51% (active)		49.7%	60.7%	48.9%	58.1%	16.7%	38.4%	68.3%	46.4%	40.7%	65.2%	90.2%	7.84% (active)	29.5%	78.2%		53%	49.9%
